Among the data in PubChem BioAssay (Tox21) are Potency and outcome values, retold here.

Experiment [1] can be described thus: qHTS assay to identify small molecule agonists of the sonic hedgehog signaling (Shh) pathway (AID 1259368; calls by dose curve;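 also: NIH/3T3-derived 3T3Gli1-Luc cells carrying a stable Gli1-driven firefly luciferase reporter; series mostly up to about 92 µM; nearly all actives have a fitted effect of over 15% in size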). The method, boiled down: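 Hedgehog pathway agonism scored by increased firefly luciferase luminescence in 3T3Gli1-Luc cells treated 24 hr at 37 C; detection used a 30 min room-temperature reagent incubation.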
In general terms: In qHTS, concentration-response curves come from the screen itself.

Experiment [2] in a line: qHTS assay to identify small molecule antagonists of the sonic hedgehog signaling (Shh) pathway (AID 1259369; calls by dose curve; also: nearly all actives have a fitted effect of over 45% in size; also: potency is read from the fitted curve at half-maximal effect). A digest of the protocol: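 NIH/3T3 stable Gli1-Luc clone, 2,000 cells/well, 4hr settle; cpd + conditioned medium 24hr; Luc reagent 30min RT; luminescence.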
The target in experiment [3] is Estrogen receptor beta (Homo sapiens) (UniProt Q92731). Description: qHTS assay to identify small molecule agonists of the estrogen receptor beta (ER-beta) signaling pathway (AID 1259377; active = well fitted activation curve with a large enough effect in the signal ratio in the repeat runs, not every such curve was filed as active; the % refers to the signal ratio). A digest of the protocol:
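Beta-lactamase reporter readout: fluorescence of LiveBLAzer B/G FRET substrate after 2 h at room temperature, following 16 h compound treatment of ER-beta-UAS-bla HEK293T cells at 37C in 2% charcoal-stripped FBS medium.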

For experiment [4] the target is unchanged. Description: qHTS assay to identify small molecule antagonists of the estrogen receptor beta (ER-beta) signaling pathway (AID 1259378; active = well fitted inhibition curve with a large enough effect in the signal ratio in the repeat runs, not every such curve was filed as active; the % refers to the signal ratio). A digest of the protocol:
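ER-beta-UAS-bla HEK293T cells in 2% charcoal-stripped FBS medium treated with compound plus 1nM final 17-beta-estradiol for 16 hr at 37C. Beta-lactamase reporter read by FRET substrate fluorescence after 2 hours at room temperature.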

Experiment [5] in a line: qHTS assay to identify small molecule agonists of the androgen receptor (AR) signaling pathway in the presence of an antagonist - cell viability counter screen (AID 1259379). Also: nearly all actives have a fitted effect of over 25% in size. Also: potency is read from the fitted curve at half-maximal effect. A digest of the protocol: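 MDA-kb2 viability measured by CellTiter-Fluor fluorescence in the same wells as the luciferase signal; nilutamide 3.0uM final; 15-point compound titration; 16 hr at 37C.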

The nature of experiment [6]: qHTS assay to identify small molecule agonists of the estrogen receptor beta (ER-beta) signaling pathway - cell viability counter screen (AID 1259380). Also: nearly all actives have a fitted effect of over 30% in size. Also: potency is read from the fitted curve at half-maximal effect. The method, boiled down:
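Measured: luminescence from CellTiter-Glo after 30 min at room temperature, added to wells already read for the LiveBLAzer FRET reporter (2 hr substrate); ER-beta-UAS-bla HEK293T cells had 16 hr compound treatment at 37C, 5% CO2.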

In experiment [7] the target is Estrogen receptor (Homo sapiens) (UniProt P03372). Description: qHTS assay to identify small molecule agonists of the estrogen receptor alpha (ER-alpha) signaling pathway in the presence of an antagonist (AID 1259383; calls by dose curve; also: top concentration of the series differs between compounds; nearly all actives have a fitted effect of over 15% in size). The method, boiled down: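 Quantitative HTS confirmation: compounds titrated at 15 concentrations onto estrogen-deprived VM7Luc4E2 cells carrying a four-ERE luciferase construct, with ICI-182,780 present at 10.0nM final. Signal is luminescence after 22hr exposure.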
Chain of Estrogen receptor (Homo sapiens) (P03372 whole entry, looked up): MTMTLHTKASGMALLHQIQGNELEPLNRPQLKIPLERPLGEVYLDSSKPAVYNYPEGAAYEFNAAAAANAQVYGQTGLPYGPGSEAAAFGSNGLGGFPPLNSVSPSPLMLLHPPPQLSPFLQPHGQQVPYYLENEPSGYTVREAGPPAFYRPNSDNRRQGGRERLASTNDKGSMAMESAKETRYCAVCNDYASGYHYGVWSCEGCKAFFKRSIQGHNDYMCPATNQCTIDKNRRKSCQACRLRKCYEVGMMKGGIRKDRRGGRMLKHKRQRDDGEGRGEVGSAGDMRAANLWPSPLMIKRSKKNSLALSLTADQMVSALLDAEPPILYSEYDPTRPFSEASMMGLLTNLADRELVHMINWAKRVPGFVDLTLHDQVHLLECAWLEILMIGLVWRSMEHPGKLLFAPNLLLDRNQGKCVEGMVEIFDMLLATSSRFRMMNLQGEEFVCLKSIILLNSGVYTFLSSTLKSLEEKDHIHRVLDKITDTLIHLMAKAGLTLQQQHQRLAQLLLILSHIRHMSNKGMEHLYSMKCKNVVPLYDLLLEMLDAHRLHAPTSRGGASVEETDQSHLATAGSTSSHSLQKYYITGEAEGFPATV

Experiment [8] can be described thus: qHTS assay to identify small molecule agonists or antagonists of the thyroid stimulating hormone receptor (TSHR) signaling pathway - wild type cell line counter screen (AID 1259384; calls by dose curve). A digest of the protocol:
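Wild-type Hek293 cells, 800/well, 18 h at 37C, then compound with Ro20-1724 for 30 min RT. cAMP by HTRF (cAMP-d2/anti-cAMP cryptate), 1 h RT, fluorescence read. 15 concentrations, triplicates.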

Experiment [9] addresses Thyrotropin receptor (Homo sapiens) (UniProt P16473). Description: qHTS assay to identify small molecule antagonists of the thyroid stimulating hormone receptor (TSHR) signaling pathway (AID 1259385; calls by dose curve; also: nearly all actives have a fitted effect of over 20% in size). A digest of the protocol: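 TSHR-HEK293 cells (800/well) plated 18 h, then compounds with Ro20-1724 and TSH at 1.5 ng/mL final, 30 min at room temperature. cAMP quantified by HTRF (cAMP-d2/anti-cAMP-cryptate, 1 h); 15 concentrations in triplicate.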

Experiment [10] in a line: qHTS assay to identify small molecule agonists of the estrogen receptor alpha (ER-alpha) signaling pathway in the presence of an antagonist - cell viability counter screen (AID 1259386).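 Also: cells exposed to compounds for 22 h at 37 °C before the viability read; nearly all actives have a fitted effect of over 30% in size.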 Also: potency is read from the fitted curve at half-maximal effect. A digest of the protocol:
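The test measures whether compounds kill ER-alpha reporter cells (VM7Luc4E2) under antagonist co-treatment (ICI-182,780, 10.0nM). Fluorescence from CellTiter-Fluor is read after a 22hr exposure.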

Experiment [11] is described as follows: qHTS assay to identify small molecule antagonists of the progesterone receptor (PR) signaling pathway - cell viability counter screen (AID 1346798). Also: series mostly up to about 92 µM; nearly all actives have a fitted effect of over 50% in size. The method, boiled down:
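Luminescence readout (CellTiter-Glo, 30 min, RT) of viability in PR-UAS-bla HEK293T cells exposed to compound and R5020 agonist for 16 hr at 37C, 5% CO2; run in the same wells as the beta-lactamase reporter read.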

Experiment [12] is described as follows: qHTS assay to identify small molecule agonists of the progesterone receptor (PR) signaling pathway - cell viability counter screen (AID 1346799; calls by dose curve; also: nearly all actives have a fitted effect of over 45% in size). A digest of the protocol:
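HEK293T PR-UAS-bla, 3,000 cells/well, 2% charcoal-stripped FBS; 6 h settle, compound 16 h at 37C/5% CO2; LiveBLAzer 2 h RT, then CellTiter-Glo 30 min RT, luminescence read.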

Experiment [13] can be described thus: qHTS assay to identify small molecule antagonists of the TGF-beta/Smad signaling pathway - cell viability counter screen (AID 1346824). Also: nearly all actives have a fitted effect of over 50% in size. The method, boiled down: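 SBE-bla HEK 293T cells, incubated overnight, then compound plus 0.25 ng/mL TGF-beta1 (stock added) for 5 hr at 37 C. Viability was read in the same wells by CellTiter-Glo luminescence after 30 min at room temperature.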

Experiment [14] in a line: qHTS assay to identify small molecule agonists of the TGF-beta/Smad signaling pathway - cell viability counter screen (AID 1346829). Also: top concentration of the series differs between compounds; nearly all actives have a fitted effect of over 45% in size. The method, boiled down:
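HEK 293T SBE-bla line, 5 hr compound exposure at 37 C, multiplexed CellTiter-Glo viability read by luminescence.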

Experiment [15] can be described thus: qHTS assay to identify small molecule agonists of the TGF-beta/Smad signaling pathway (AID 1346859; active = well fitted activation curve with a large enough effect in the signal ratio in the repeat runs, not every such curve was filed as active; the % refers to the signal ratio; also: series mostly up to about 77 µM). The method, boiled down: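 Read-out: fluorescence at 460 and 530 nm (405 nm excitation) after a 2 hr room-temperature incubation with beta-lactamase FRET substrate. SBE-bla HEK 293T cells had been treated with test compounds for 5 hr at 37 C.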
Experiment [16] has as its target Thyrotropin-releasing hormone receptor (Homo sapiens) (UniProt P34981). The experiment in a line: qHTS assay to identify small molecule antagonists of the thyrotropin-releasing hormone receptor (TRHR) signaling pathway (AID 1346877; active = well fitted inhibition curve with a large enough effect in the repeat runs, not every such curve was filed as active; also: series mostly up to about 51 µM). The method, boiled down:
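Overnight-plated (18 h, 37 °C) HEK293 cells expressing TRHR were dye-loaded 2 h, treated with compound, then stimulated with TRH at 1 nM final. Fluorescence intensity was captured every second for 3 min.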

Experiment [17] can be described thus: qHTS assay to identify small molecule antagonists of the estrogen receptor beta (ER-beta) signaling pathway - cell viability counter screen (AID 1259382). Also: series mostly up to about 92 µM; nearly all actives have a fitted effect of over 55% in size. A digest of the protocol:
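Readout: luminescence, CellTiter-Glo, same wells as bla assay. System: ER-beta-UAS-bla GripTite HEK293T, 2% charcoal-stripped FBS. Exposure: compounds plus 1nM 17-beta-estradiol, 16 hr, 37C.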

Experiment [18] concerns the target Progesterone receptor (Homo sapiens) (UniProt P06401). The experiment in a line: qHTS assay to identify small molecule agonists of the progesterone receptor (PR) signaling pathway (AID 1346784; calls by dose curve; also: nearly all actives have a fitted effect of over 30% in size). The method, boiled down:
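HEK 293T PR-UAS-bla reporter cells, 2% charcoal-stripped FBS; 6 hr settle at 37C/5% CO2, compound (DMSO) 16 hr, LiveBLAzer B/G FRET substrate 2 hr RT, fluorescence intensity read.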

The target is the same in experiment [19]. The experiment in a line: qHTS assay to identify small molecule antagonists of the progesterone receptor (PR) signaling pathway (AID 1346795; active = well fitted inhibition curve with a large enough effect in the signal ratio in the repeat runs, not every such curve was filed as active; the % refers to the signal ratio; also: potency is read from the fitted curve at half-maximal effect). A digest of the protocol: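 Beta-lactamase reporter, HEK293T PR-UAS-bla line; 2% charcoal-stripped FBS; 6 hr pre-incubation, 37C/5% CO2. Compound + R5020 1 nM final, 16 hr. LiveBLAzer B/G FRET substrate, 2 hr RT; fluorescence intensity read.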

For experiment [20], the target named is Androgen receptor (Homo sapiens) (UniProt P10275). Description: qHTS assay to identify small molecule agonists of the androgen receptor (AR) signaling pathway in the presence of an antagonist (AID 1259381; calls by dose curve; also: nearly all actives have a fitted effect of over 15% in size). A digest of the protocol:
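Luminescent ONE-Glo read, 30min at room temperature, follows 16hr compound exposure (15 concentrations) of MDA-kb2 cells at 37C, 0% CO2, with nilutamide added at 3.0uM final.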

The structures appear in SMILES notation. Values joined by “and” are separate entries in the source; they are usually repeats but may differ in a detail not shown here. Equal values may be shown once. Inconclusive results are not listed. Active and inactive are the calls of the source. Unless noted, calls follow the shape of the dose curve; as a rule, active = well fitted curve in the direction sought with a large enough effect in the repeat runs; inconclusive = weak or mixed curves; inactive = no such curve, though single readings can be large; an effect the other way counts as inactive or inconclusive.

Chain of Thyrotropin receptor (Homo sapiens) (P16473 whole entry, looked up): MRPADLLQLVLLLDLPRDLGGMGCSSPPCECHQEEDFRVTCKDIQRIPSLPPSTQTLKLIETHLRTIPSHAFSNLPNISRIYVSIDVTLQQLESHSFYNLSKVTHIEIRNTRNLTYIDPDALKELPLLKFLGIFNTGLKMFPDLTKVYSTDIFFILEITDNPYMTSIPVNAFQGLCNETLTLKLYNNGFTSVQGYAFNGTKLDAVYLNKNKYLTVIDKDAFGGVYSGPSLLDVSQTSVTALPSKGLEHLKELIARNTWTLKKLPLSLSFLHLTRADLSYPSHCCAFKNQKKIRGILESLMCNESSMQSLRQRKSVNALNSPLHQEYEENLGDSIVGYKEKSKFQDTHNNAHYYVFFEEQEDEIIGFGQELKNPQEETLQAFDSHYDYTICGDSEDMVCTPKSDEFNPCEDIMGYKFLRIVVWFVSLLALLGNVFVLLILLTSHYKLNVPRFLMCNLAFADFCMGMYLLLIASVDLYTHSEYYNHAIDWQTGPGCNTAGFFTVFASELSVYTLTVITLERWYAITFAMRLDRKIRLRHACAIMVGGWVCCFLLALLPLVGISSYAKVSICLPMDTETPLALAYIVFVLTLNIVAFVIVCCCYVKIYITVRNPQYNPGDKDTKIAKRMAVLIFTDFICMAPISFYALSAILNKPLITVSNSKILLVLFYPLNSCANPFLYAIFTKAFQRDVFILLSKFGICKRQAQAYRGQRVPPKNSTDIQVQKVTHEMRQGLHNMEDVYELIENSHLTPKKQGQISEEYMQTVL
Chain of Thyrotropin-releasing hormone receptor (Homo sapiens) (P34981 whole entry, looked up): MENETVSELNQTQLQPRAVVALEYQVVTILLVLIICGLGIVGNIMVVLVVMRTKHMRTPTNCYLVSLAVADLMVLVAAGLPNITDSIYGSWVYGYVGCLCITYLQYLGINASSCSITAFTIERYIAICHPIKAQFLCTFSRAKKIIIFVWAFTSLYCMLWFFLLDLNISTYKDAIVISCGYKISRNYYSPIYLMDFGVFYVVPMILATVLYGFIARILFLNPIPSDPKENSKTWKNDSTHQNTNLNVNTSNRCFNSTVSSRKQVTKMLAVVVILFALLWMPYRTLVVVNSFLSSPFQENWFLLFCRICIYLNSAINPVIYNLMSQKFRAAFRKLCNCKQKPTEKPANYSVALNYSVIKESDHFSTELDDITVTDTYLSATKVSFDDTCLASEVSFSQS
Chain of Progesterone receptor (Homo sapiens) (P06401 whole entry, looked up): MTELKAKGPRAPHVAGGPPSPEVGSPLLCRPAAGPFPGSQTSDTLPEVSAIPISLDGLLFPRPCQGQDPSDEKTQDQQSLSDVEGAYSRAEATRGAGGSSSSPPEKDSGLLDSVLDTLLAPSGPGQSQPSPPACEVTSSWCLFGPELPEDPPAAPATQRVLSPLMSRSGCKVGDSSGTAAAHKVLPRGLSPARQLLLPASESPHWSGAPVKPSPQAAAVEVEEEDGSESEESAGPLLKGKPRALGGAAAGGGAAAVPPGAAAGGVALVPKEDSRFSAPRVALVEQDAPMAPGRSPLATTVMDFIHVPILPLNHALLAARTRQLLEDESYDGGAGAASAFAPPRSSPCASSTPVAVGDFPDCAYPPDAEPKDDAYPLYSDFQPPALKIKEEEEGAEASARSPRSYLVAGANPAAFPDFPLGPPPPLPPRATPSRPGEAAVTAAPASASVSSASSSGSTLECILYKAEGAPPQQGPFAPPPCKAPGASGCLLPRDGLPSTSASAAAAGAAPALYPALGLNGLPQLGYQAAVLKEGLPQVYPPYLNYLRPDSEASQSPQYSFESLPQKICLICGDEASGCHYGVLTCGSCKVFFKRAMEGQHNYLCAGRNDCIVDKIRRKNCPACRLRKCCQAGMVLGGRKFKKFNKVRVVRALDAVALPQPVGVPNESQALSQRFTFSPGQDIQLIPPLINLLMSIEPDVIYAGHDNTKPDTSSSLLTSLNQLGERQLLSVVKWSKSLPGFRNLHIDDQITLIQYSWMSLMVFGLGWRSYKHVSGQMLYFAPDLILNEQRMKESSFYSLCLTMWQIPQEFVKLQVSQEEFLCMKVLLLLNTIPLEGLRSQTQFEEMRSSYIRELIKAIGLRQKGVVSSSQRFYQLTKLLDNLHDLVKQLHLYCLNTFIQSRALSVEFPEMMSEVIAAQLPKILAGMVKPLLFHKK
Chain of Androgen receptor (Homo sapiens) (P10275 whole entry, looked up): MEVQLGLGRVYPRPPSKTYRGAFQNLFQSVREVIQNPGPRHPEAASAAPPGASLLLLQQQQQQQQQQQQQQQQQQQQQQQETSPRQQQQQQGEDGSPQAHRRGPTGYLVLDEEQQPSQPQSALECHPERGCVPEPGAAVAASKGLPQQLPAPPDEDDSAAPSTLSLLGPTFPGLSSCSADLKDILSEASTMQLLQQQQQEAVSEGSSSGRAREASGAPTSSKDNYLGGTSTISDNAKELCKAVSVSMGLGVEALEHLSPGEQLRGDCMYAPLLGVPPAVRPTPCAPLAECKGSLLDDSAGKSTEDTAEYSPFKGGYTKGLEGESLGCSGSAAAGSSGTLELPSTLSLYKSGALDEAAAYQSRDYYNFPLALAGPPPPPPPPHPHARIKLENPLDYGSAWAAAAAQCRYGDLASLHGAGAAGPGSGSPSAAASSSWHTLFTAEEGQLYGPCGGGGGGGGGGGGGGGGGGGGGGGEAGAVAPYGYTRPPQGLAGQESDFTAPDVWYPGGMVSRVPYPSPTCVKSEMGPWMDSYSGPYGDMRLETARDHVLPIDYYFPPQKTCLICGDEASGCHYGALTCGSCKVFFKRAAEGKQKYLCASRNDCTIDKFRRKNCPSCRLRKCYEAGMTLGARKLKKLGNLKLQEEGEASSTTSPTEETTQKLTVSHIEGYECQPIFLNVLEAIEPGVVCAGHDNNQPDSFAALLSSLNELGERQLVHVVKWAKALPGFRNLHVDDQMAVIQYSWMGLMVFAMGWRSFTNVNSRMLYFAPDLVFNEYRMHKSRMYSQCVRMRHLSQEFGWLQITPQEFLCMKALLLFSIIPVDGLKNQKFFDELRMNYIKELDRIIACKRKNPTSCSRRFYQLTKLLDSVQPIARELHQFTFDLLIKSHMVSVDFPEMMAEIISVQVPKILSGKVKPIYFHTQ
Chain of Estrogen receptor beta (Homo sapiens) (Q92731 whole entry, looked up): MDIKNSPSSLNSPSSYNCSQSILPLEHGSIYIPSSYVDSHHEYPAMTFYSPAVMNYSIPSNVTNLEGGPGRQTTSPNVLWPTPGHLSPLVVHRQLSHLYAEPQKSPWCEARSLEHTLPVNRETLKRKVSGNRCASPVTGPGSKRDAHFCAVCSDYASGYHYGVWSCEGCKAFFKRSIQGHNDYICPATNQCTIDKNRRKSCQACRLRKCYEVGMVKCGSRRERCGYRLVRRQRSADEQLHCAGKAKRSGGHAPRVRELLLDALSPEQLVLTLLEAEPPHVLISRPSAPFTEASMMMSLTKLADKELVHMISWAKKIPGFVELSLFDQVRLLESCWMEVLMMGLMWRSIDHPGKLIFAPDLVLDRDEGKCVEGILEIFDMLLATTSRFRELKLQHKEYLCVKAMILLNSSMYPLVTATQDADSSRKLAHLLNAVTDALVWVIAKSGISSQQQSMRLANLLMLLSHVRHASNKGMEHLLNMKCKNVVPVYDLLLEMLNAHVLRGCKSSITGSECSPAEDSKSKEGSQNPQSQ

Consider `CCCCC(CC)COC(=O)Cl` (stereo not given), for which the Potency result in experiment [1], in experiment [2], in experiment [3], in experiment [4], in experiment [5] and in experiment [6] was “inactive” in each case. Moreover, the Potency result in experiment [7], in experiment [10], in experiment [11], in experiment [12], in [13] and in experiment [14] was “inactive” each time. The Potency result in experiment [16] is “inactive”. For the same compound, the compound was called inactive in experiment [8], in experiment [9] and in experiment [15].

For the compound `O=P(Oc1ccccc1)(Oc1ccccc1)Oc1ccccc1`, the Potency entry in [1], in experiment [3], in experiment [5], in experiment [17], in [7] and in experiment [10] was “inactive” in each case. Besides, the Potency result in experiment [11], in [12], in experiment [13], in [14] and in experiment [16] was “inactive” throughout. The Potency in experiment [2] was 1.08 µM (active) and 2.43 µM (active); in [6], 34.4 µM (active). Also, the result in experiment [8], in experiment [9] and in experiment [15] was inactive.

For the compound `O=c1oc2ccccc2c(O)c1C(CC(O)c1ccc(-c2ccc(Br)cc2)cc1)c1ccccc1` (stereo not given), the Potency entry in experiment [1], in experiment [2], in experiment [3], in experiment [5], in experiment [6] and in experiment [17] was “inactive” in each case. In addition, the Potency result in [7], in experiment [10], in [18], in experiment [13], in [14] and in experiment [16] was “inactive” each time.

In the case of `O=C(NC(=O)c1c(F)cccc1F)Nc1ccc(Cl)cc1`, the Potency entry in experiment [1], in [2], in experiment [3], in experiment [4], in experiment [5] and in experiment [6] was “inactive” throughout. Besides, the Potency entry in [7], in experiment [10], in experiment [19], in [11], in experiment [12] and in experiment [13] was “inactive” throughout. In [14], the Potency entry was “inactive”. For the same compound, the result in [8], in [9] and in experiment [15] was inactive.

On to `Nc1c(Cl)cc([N+](=O)[O-])cc1Cl`, for which the Potency result in [1], in experiment [2], in experiment [3], in [5], in experiment [20] and in [7] was “inactive” in each case. For the same compound, the Potency entry in experiment [18], in [11], in [13], in experiment [14] and in experiment [16] was “inactive” in each case. The Potency in [6] was 61.5 µM (active) and 27.3 µM (active); in [19], 30.6 µM (active). For the same compound, in experiment [15], the compound was classed as inactive.

In the case of `Cc1cc(Cl)ccc1OCCCC(=O)O`, the Potency entry in experiment [1], in experiment [2], in experiment [3], in experiment [5], in experiment [6] and in [20] was “inactive” throughout. The Potency result in experiment [17], in [10], in experiment [19], in experiment [11], in experiment [12] and in experiment [13] was “inactive” each time. Moreover, the Potency entry in [14] and in experiment [16] was “inactive” throughout. The outcome in experiment [8] and in [9] was inactive.

As for `O=[N+]([O-])c1ccc(O)c([N+](=O)[O-])c1`, the Potency result in [1], in experiment [3], in experiment [6], in experiment [20], in [17] and in experiment [7] was “inactive” each time. For the same compound, the Potency entry in [19], in experiment [13], in experiment [14] and in experiment [16] was “inactive” in each case. Also, the Potency in experiment [2] was 30.8 µM (active) and 30.6 µM (active); in experiment [5], 48.8 µM (active) and 48.6 µM (active); in experiment [10], 30.8 µM (active) and 27.3 µM (active). Besides, the compound was classed as inactive in experiment [8], in experiment [9] and in experiment [15].

In the case of `COP(=S)(OC)Oc1cc(Cl)c(Cl)cc1Cl`, the Potency entry in experiment [1], in experiment [2], in experiment [3], in experiment [4], in experiment [5] and in experiment [20] was “inactive” throughout. In addition, the Potency result in experiment [17], in experiment [7], in experiment [10], in experiment [18], in [19] and in experiment [11] was “inactive” in each case. Moreover, the Potency result in [12], in [13], in experiment [14] and in experiment [16] was “inactive” in each case. The call in experiment [8], in experiment [9] and in experiment [15] was inactive.
